Laboratory results from the supplement of paper PMC9844399.
Structures can show the parent of a compound that is named as a salt.

These compounds were tested on HeLa (assay: nuclear count per well, robust Z-score vs DMSO; higher = more cells (less toxicity)). Settings: 10 µM; 6 h.
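Also: Hoechst-stained nuclei counted by automated confocal imaging of four fields per well in 384-well plates, with the robust Z-score based on the per-plate DMSO median and robust SD.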

Row | Compound | nuclear count per well
1 | CCNC(=O)CCC/C=C\C[C@@H]1[C@@H](/C=C/[C@@H](O)CCc2ccccc2)[C@H](O)C[C@@H]1O [Bimatoprost] | -0.229
2 | CCCCCCCCCCCCC/C=C/[C@@H](O)[C@@H](N)CO [Sphingosine] | 0.991
3 | CC(=O)NCCc1c(Cc2ccccc2)[nH]c2ccccc12 [Luzindole] | 0.983
4 | CCc1c2c(nc3ccc(OC(=O)N4CCC(N5CCCCC5)CC4)cc13)-c1cc3c(c(=O)n1C2)COC(=O)[C@]3(O)CC [Irinotecan (hydrochloride)] | -1.09
5 | COc1cc2nc(N3CCN(C(=O)C4CCCO4)CC3)nc(N)c2cc1OC (stereo unspecified) | 0.393
6 | C#C[C@]1(O)CC[C@H]2[C@@H]3CCc4cc(O)ccc4[C@H]3CC[C@@]21C [Ethinyl estradiol] | 0.192
7 | CC1=C(/C=C/C(C)=C/C=C/C(C)=C\C(=O)O)C(C)(C)CCC1 [Isotretinoin (13-Cis-Retinoic Acid)] | -0.689
8 | CC(C)OC(=O)C(C)(C)Oc1ccc(C(=O)c2ccc(Cl)cc2)cc1 [Fenofibrate] | 0.0273
9 | C#C[C@]1(O)CC[C@H]2[C@@H]3CCC4=CC(=O)CC[C@@H]4[C@H]3C(=C)C[C@@]21CC [Etonogestrel] | -1.34
10 | CN(C)CCC=C1c2ccccc2C=Cc2ccccc21 | 0.73
11 | CC(C)(C)NC[C@H](O)COc1cccc2c1CCCC2=O | -0.231
12 | Cc1ccc2c(c1)C(=O)C1(O)CCN(c3ccccc3)C1=N2 (stereo unspecified) [Blebbistatin] | 0.352
13 | OC[C@H]1NC[C@H](O)[C@@H](O)[C@@H]1O [1-Deoxynojirimycin] | 0.783
14 | C[C@@H]1NC(=O)[C@@H](N)CNC(=O)[C@H](C2CCNC(=N)N2)NC(=O)/C(=C/NC(N)=O)NC(=O)[C@H](CNC(=O)CC(N)CCCN)NC1=O.N=C1NCC[C@H]([C@@H]2NC(=O)/C(=C/NC(N)=O)NC(=O)[C@H](CNC(=O)C[C@@H](N)CCCN)NC(=O)[C@H](CO)NC(=O)[C@@H](N)CNC2=O)N1 [Capreomycin Disulfate] | 2.37
15 | CCCCC[C@H](O)/C=C/[C@H]1[C@H](O)CC(=O)[C@@H]1C/C=C\CCCC(=O)O [Dinoprostone] | -0.453
16 | CC(=O)N[C@@H](CS)C(=O)O [Acetylcysteine] | 0.695

Row | Compound | nuclear count per well
17 | C[C@H]1[C@H](NC(=O)/C(=N\OC(C)(C)C(=O)O)c2csc(N)n2)C(=O)N1S(=O)(=O)O [Aztreonam] | 0.104
18 | CCCCC/C=C\C/C=C\C/C=C\C/C=C\CCCC(=O)O[C@H](COCCCCCCCCCCCCCCCC)COP(=O)([O-])OCC[N+](C)(C)C [Arachidonoyl-PAF] | 0.0986
19 | CCC(C)[C@H](NC(=O)[C@H](CCCCN)NC(=O)[C@H](CCCCN)NC(=O)[C@H](C)NC(=O)[C@H](CC(C)C)NC(=O)[C@H](C)NC(=O)[C@H](C)NC(=O)[C@H](CC(C)C)NC(=O)[C@H](C)NC(=O)[C@H](CCCCN)NC(=O)[C@H](CC(C)C)NC(=O)[C@H](CC(N)=O)NC(=O)[C@@H](N)[C@@H](C)CC)C(=O)N[C@@H](CC(C)C)C(N)=O (stereo partly specified) [Mastoparan] | 0.543
20 | CCCCCCCCCCCCCCCCOCC(CO)OC(C)=O (stereo unspecified) [1-Hexadecyl-2-O-acetyl-glycerol] | 0.253
21 | COc1ccc(Cl)cc1C(=O)NCCc1ccc(S(=O)(=O)NC(=O)NC2CCCCC2)cc1 [Glyburide] | -0.179
22 | CCCCC[C@H](O)/C=C/C1=C(CCCCCCC(=O)O)C(=O)CC1 [Prostaglandin B1] | 1.38
23 | c1ccc2c(CC3=NCCN3)cccc2c1 | 0.219
24 | c1ccc2c(-c3ccncc3)c[nH]c2c1 [Rockout] | 1.18
25 | COCCOC(=O)C1=C(C)NC(C)=C(C(=O)OC(C)C)C1c1cccc([N+](=O)[O-])c1 (stereo unspecified) [Nimodipine] | 0.889
26 | CCCCCCCCCCCCCCCCOCC(CO)OC (stereo unspecified) [1-Hexadecyl-2-O-methyl-glycerol] | -0.235
27 | CCN(CC)CCNC(=O)c1cc(Cl)c(N)cc1OC | -0.369
28 | CC(O)C(=O)O (racemic) [DL-Lactic Acid] | 1.09
29 | CCCC(=O)O[C@]1(C(=O)COC(C)=O)CC[C@H]2[C@@H]3C[C@H](F)C4=CC(=O)C=C[C@]4(C)[C@@]3(F)[C@@H](O)C[C@@]21C [Difluprednate] | 0.412
30 | CCCCCC(O)C=CC1C2CC(CO2)C1CC=CCCCC(=O)O (stereo unspecified) | -2.84
31 | O=c1c(-c2ccc(O)cc2)coc2cc(O[C@@H]3O[C@H](CO)[C@@H](O)[C@H](O)[C@H]3O)ccc12 [Daidzin] | 1.05
